# A selection: hits, their analogues and other compounds. The true share with any hit is near 3.5%.
# GPR151 activ – human GPR151 activation; Q8TDV0; PathHunter beta-arrestin GPR151 cells, luminescence; activation, % at 11.2 µM; hit rate 1% among 650,000; AID 1508602; in the data active means activation above about 4.9%;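 further: 0% = median of compound wells and 100% = cells with positive control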
# Target sequence (Q8TDV0 whole entry, looked up): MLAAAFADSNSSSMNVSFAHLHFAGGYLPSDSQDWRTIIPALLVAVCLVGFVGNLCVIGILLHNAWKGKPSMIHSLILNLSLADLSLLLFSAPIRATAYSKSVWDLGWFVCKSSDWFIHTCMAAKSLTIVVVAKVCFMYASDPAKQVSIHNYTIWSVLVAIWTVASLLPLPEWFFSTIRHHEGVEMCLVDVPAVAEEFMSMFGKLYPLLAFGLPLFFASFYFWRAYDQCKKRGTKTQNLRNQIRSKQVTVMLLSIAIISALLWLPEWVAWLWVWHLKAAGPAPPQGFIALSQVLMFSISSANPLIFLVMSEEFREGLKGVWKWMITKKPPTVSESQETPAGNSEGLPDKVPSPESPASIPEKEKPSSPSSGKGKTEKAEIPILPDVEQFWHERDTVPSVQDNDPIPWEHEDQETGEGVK
# MITF primary – blocks human microphthalmia-associated transcription factor. O75030. inhibition, % at 2.6 µM. hit rate 0.91% among 650,000. AlphaScreen MITF homodimerization, bead proximity signal. AID 1259374; in the data active means inhibition above about 50%;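 further: 0% = vehicle wells with protein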
# FBW7 activator – activators of human E3 ligase FBW7. Q969H0. normalized activity (activation), % at 26.1 µM. AlphaScreen FBW7–phospho-cyclin E peptide binding, activator screen. hit rate 0.13% among 650,000; in the data active means normalized activity above about 1.9%;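 further: purified mutant Fbw7 with reduced substrate affinity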
# TEAD-YAP inh – TEAD-YAP interaction inhibition; HEK-TIYL cells, TEAD-Gal4/YAP UAS-luciferase luminescence; inhibition, % at 9.12 µM; hit rate 1.4% among 640,000; AID 1259422; in the data active means inhibition above about 32%;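 further: 0% = median of test compound wells and 100% = reference inhibitor wells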
# MITF confirm – human MITF inhibition, confirmation; hit rate 16% among 4,700; AID 1259372; AlphaScreen MITF homodimerization, biotin/His-MITF beads; inhibition, % at 2.6 µM; shares compounds with MITF primary;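 active means inhibition above a cutoff derived from the DMSO control wells, cut at about 28% in these data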;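 further: 0% = MITF dimer wells with DMSO only; inhibitors lower the bead chemiluminescence by keeping MITF from dimerizing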
# AlphaScreen DR – counter-screen: compounds optically interfering with AlphaScreen | shares compounds with MITF primary | AlphaScreen optical interference counterscreen, cell-free | IC50, µM | hit rate 6% among 480; call rule not given here
# AS interf ctr – optically interferes with AlphaScreen signal. shares compounds with MITF primary. LysRS AlphaScreen counterscreen, signal interference, triplicate. inhibition, % at 2.6 µM. hit rate 7.6% among 4,700. AID 1259376;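 active means inhibition above a cutoff derived from the DMSO control wells, cut at about 30% in these data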
# An asterisk follows results filed as active; . = not tested or not shown.
SMILES,GPR151 activ,MITF primary,FBW7 activator,TEAD-YAP inh,MITF confirm,AS interf ctr,others
CCN1CCN(C(=O)CS(=O)Cc2nc(-c3cccc(C)c3)oc2C)CC1 (stereo unspecified),0.2,14.4,0.3,12.4,.,.,
C=CCOc1ccccc1CN(C)CCc1ccccn1,-0.4,64.8*,0.2,8.9,-11.7,-7.2,
O=C(NC1CCN(Cc2ccccc2)CC1)c1ccc2nc(-c3cccs3)sc2c1,1.4,52.2*,-0.1,-1.1,59.5*,1.0,AlphaScreen DR=>6.38
CC(C)=C1C2CC2C2C(C(=O)O)C12 (stereo unspecified),-1.4,60.0*,0.0,14.8,-3.0,4.9,
NC1=NC(=O)/C(=C/c2cn[nH]c2-c2ccccc2)S1,0.4,0.4,0.0,-1.0,.,.,
COc1ccc(-n2nc(C(=O)NCC(=O)N3CCCC3)c3ccccc3c2=O)cc1,0.3,7.4,0.1,-2.3,.,.,
COc1ccc(CNC(=O)c2ccc(Cn3cc([N+](=O)[O-])cn3)o2)cc1,-0.6,14.8,0.0,9.0,.,.,
CC(C)NC(=O)C(=O)N/N=C/c1ccc(OCc2ccccc2Cl)cc1,-1.0,54.9*,-0.1,-4.2,-2.4,-4.2,
CC(C)c1nc2ccc(-c3cnn(-c4cccc(CN5CCOCC5)c4)c3)cc2c(=O)[nH]1,0.9,-7.6,-0.3,14.1,.,.,
CCOC(=O)Cn1nnnc1CN(CCO)Cc1cc2cc(C)ccc2[nH]c1=O,4.6,4.6,0.2,5.8,.,.,
CN(C)CCNCCCOc1ccccc1,-1.6,55.7*,0.3,11.0,4.7,16.4,
CCc1cccc(OCCCNC(C)CC)c1 (stereo unspecified),-0.9,81.6*,0.3,12.0,13.6,7.5,
COCCCn1c(=O)[nH]c2ncc(-c3cccc(F)c3)nc21,-0.3,14.2,-0.1,-3.0,.,.,
COc1cc(OC)c(OC)cc1CN1CCN(Cc2ccc(C)cc2C)CC1,-0.1,70.0*,-0.6,0.9,8.0,6.4,
OC(c1ccccc1)(c1ccccc1)c1nc2ccccc2n1-c1ccccc1,0.5,-4.1,0.0,2.1,.,.,
COc1cccc(CN2CCN(C(=O)c3ccccc3)CC2)c1,-0.2,60.5*,0.1,-0.6,7.8,17.1,
COc1ccc(C(=O)N2CCN(Cc3ccco3)CC2)cc1,0.6,54.6*,-0.1,-3.7,-12.7,6.3,
Fc1cccc(-c2cnn3c(NCCc4cccnc4)ccnc23)c1,3.8,7.4,-0.2,17.1,.,.,
Cc1cc(C)n2nc(N)c(N)c2n1,-0.4,62.3*,-0.4,-13.5,29.2*,0.5,AlphaScreen DR=>11.6
O=[N+]([O-])c1ccc(C=Nc2ccc(N=Cc3ccc([N+](=O)[O-])o3)cc2)o1,0.5,36.1,0.1,14.2,.,.,
CCOC(=O)c1c(N)nn2c3ccccc3n(C)c12,0.9,63.8*,0.0,-24.4,10.6,17.7,
COc1ccc(-c2nc3cc(N)ccc3o2)cc1,-5.8,-3.4,0.2,31.5,.,.,
CCCNc1ncnc2c1nc(NCCCN1CCCC1=O)n2C(C)C,-1.7,8.5,0.2,-19.4,.,.,
c1ccc(Nc2nc(NC3CC3)c3ncn(C4CCCCC4)c3n2)nc1,0.8,3.5,-0.2,21.8,.,.,
O=C(O)CCN1C(=O)/C(=C\c2ccccn2)SC1=S,1.4,8.1,0.0,25.8,.,.,
SMILES,GPR151 activ,MITF primary,FBW7 activator,TEAD-YAP inh,MITF confirm,AS interf ctr,others
COc1ccc(CN2CCN(CCOc3ccccc3C#N)CC2)c(OC)c1OC,-0.1,69.1*,0.1,1.1,1.3,20.4,
Brc1ccc(CN2CCN(c3ncccn3)CC2)cc1,-0.3,53.6*,0.0,5.4,0.8,2.9,
O=[N+]([O-])c1cccnc1N1CCN(c2ncccn2)CC1,1.0,-1.9,-0.1,-4.3,.,.,
O=C(Nc1ccc2nc(-c3ccccc3)oc2c1)C1CCCCC1,-0.8,5.2,1.0,-27.1,.,.,
Cc1ccc(-c2nc3cc(NC(=O)c4cccnc4)ccc3o2)cc1C,1.1,62.6*,0.0,-34.1,7.0,10.2,
O=C(Nc1cc(S(=O)(=O)O)cc2cc(S(=O)(=O)O)cc(O)c12)c1ccccc1,-1.2,81.0*,-0.2,-3.2,60.3*,10.1,AlphaScreen DR=>6.48
CC(C)CN(CC(C)C)C(=S)NC1CCCCC1,-0.3,68.8*,0.0,5.5,7.9,7.6,
O=C(c1ccc([N+](=O)[O-])cc1)N1CCN(Cc2ccccc2Br)CC1,0.1,57.8*,-0.2,1.3,-11.9,-3.0,
CN(C(=O)Cc1nc(N)n[nH]1)C1(C(=O)Nc2ccccc2)CCCCC1,-0.9,64.4*,-0.6,-4.1,92.1*,100.6*,
COc1cc(CN2CCCCCC2)c([N+](=O)[O-])cc1OC,1.7,19.6,0.0,1.1,.,.,
O=c1[nH]cnc2nc(-c3ccco3)c(-c3ccco3)nc12,0.2,86.9*,-1.1,0.3,60.2*,4.7,AlphaScreen DR=>7.63
COc1ccccc1-c1c(C)nn2c(NCc3cccs3)cc(C)nc12,0.5,54.1*,-0.2,-4.6,0.6,13.8,
CCc1ccc(CN2CCN(C(=O)c3ccco3)CC2)cc1,0.9,51.3*,-0.4,-17.5,5.5,9.5,
C/C(=N\N1CCOCC1)c1c(C(F)(F)F)[nH]n(-c2nc3ccccc3s2)c1=O,-1.2,12.9,0.7,-1.5,.,.,
CCN1C(=C2C(=O)c3ccccc3C2=O)C=Cc2cc(C)ccc21,0.8,8.7,0.1,-44.1,.,.,
O=C(C1c2ccccc2Oc2ccccc21)N1CCCC(c2nc(-c3cccnc3)n[nH]2)C1 (stereo unspecified),0.1,61.6*,-0.1,-1.3,6.6,13.8,
COc1ccc(CN2CCc3cc(OC)c(OC)cc3C2)cc1,-1.0,17.9,0.8,0.3,.,.,
CSc1ccc(C=C2C(=O)c3ccccc3C2=O)cc1,0.2,-0.2,-0.1,6.2,.,.,
COc1ccc(CN2CCN(Cc3cc(OC)c(OC)cc3OC)CC2)cc1,0.7,75.7*,-0.2,-0.3,10.3,19.5,
COc1ccc(C(=O)Nc2ccc(C(=O)N3CCCCC3)cc2)cc1,-1.0,3.2,0.6,-10.3,.,.,
CCOc1ccccc1C(=O)Nc1ccc(C)cc1C,1.0,14.1,0.2,13.8,.,.,
CC(=O)Nc1ccc(NC(=O)c2cc3c(=O)n4ccccc4nc3n2C)cc1,0.1,-3.7,-0.2,0.9,.,.,
O=C(Cn1ccccc1=S)c1ccccc1,-1.2,62.6*,0.1,8.3,5.6,9.9,
CCc1ccc(CN2CCN(Cc3cc(OC)c(OC)cc3OC)CC2)cc1,-1.0,63.4*,-0.2,5.3,-4.3,4.7,
CSc1ccc(CN2CCN(Cc3ccco3)CC2)cc1,-0.1,85.3*,0.5,1.1,-0.6,-0.9,
Fc1ccc(-c2cc(NC3CC3)nc(-c3ccncc3)n2)cc1,1.6,3.8,0.0,13.6,.,.,
COc1cc(OC)c(OC)cc1CN1CCN(Cc2ccccc2C(F)(F)F)CC1,-1.0,75.9*,-0.3,-7.5,4.4,8.1,

# Screening data from PubChem.
